A selection: hits, their analogues and other compounds. The true share with any hit is near 10%.
G9a inh – inhibitors of human histone lysine methyltransferase G9a. G9a H3K9 monomethylation, AlphaScreen, 2 h. 350,000 compounds, 8.8% hits. Potency, µM (doses to about 102 µM), inactives show top-dose activity, negative = inhibition, most hits filed as inhibitors. Q96KQ7; also: potency is read from the fitted curve at half-maximal effect; nearly all actives have a fitted effect of over 75% in size
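Step 1: enzyme (final 20 nM) with compound, 15 min RT. Step 2: substrate peptide 500 nM and SAM 20 uM, 2 h RT. Step 3: anti-H3K9me1 antibody and AlphaScreen beads, 10 min, then plate read.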
Sfp PPTase inh – blocks B. subtilis Sfp PPTase activity. Biochemical Sfp PPTase activity, qHTS. Potency, µM, for inactives: largest response in the series, negative = inhibition, usual class: inhibitors. 310,000 compounds, 3.5% hits. AID 1490;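 also: the enzyme is Sfp with the accession as filed and its product quenches rhodamine fluorescence; potency is read from the fitted curve at half-maximal effect; 0% = enzyme reaction without inhibitor and -100% = no enzyme wells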
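With Hepes-Na pH 7.6 buffer containing 10 mM MgCl2, Sfp (15 nM) modified BHQ-2-YbbR (12.5 uM) using rhodamine-CoA (5 uM). Two reads 30 minutes apart at 525/598 nm yielded each well's rate.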
PLK1 PBD inh – PLK1 (human) polo-box domain binding inhibition | Potency, µM, for the others: max response, negative = inhibition, hits mostly inhibitors | 360,000 compounds, 2.8% hits | Plk1 PBD binding of FITC phosphopeptide, fluorescence polarization; also: potency is read from the fitted curve at half-maximal effect; series mostly up to about 57 µM; nearly all actives have a fitted effect of over 65% in size
Target sequence (P53350 whole entry, looked up, the tested form may be a part): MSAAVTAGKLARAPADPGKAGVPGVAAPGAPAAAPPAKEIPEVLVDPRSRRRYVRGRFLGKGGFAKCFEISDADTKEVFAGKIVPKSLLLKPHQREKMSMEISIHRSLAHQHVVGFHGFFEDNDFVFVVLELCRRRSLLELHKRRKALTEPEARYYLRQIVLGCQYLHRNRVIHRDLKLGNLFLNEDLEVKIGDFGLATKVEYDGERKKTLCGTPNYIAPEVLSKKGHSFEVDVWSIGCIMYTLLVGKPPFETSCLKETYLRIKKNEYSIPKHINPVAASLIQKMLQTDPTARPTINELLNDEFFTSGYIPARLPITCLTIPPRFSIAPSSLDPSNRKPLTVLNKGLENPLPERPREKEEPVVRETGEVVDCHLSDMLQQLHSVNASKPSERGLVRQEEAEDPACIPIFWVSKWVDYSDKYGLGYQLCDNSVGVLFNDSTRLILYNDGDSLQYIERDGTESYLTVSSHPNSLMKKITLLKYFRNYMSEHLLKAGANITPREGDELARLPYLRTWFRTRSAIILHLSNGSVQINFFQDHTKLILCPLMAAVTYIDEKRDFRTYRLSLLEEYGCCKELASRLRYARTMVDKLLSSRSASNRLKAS
MmCpn inh – inhibitors of Methanococcus maripaludis chaperonin TRiC (MmCpn) | AID 504842 | 330,000 compounds, 0.031% hits | Potency, µM (doses to about 76.9 µM), for the others: at the highest dose activity, negative = inhibition, most hits filed as inhibitors | purified Mm-Cpn ATPase, ADP Transcreener TR-FRET; also: potency is read from the fitted curve at half-maximal effect; nearly all actives have a fitted effect of over 80% in size
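Quantitative HTS used 25 nM Mm-CPN and 10 uM ATP in magnesium/KCl Tris buffer, pH 7.4, with 1 mM DTT. Hydrolysis ran 30 min at 37°C; ADP was read by HTRF.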
VDR inhibitor – vitamin D3 receptor (human) inhibition; P11473; VDR-SRC2-3 peptide fluorescence polarization, 2 h; Potency, µM, for the others: max response, negative = inhibition, usual class: inhibitors; 400,000 compounds, 0.93% hits; AID 504847; also: potency is read from the fitted curve at half-maximal effect
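Signal is fluorescence polarization, reporting how far test compounds block the interaction of VDR with the SRC2-3 coregulator peptide after a 2 h room-temperature incubation.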
CCT chaperon mod – modulators of cytosolic chaperonin (CCT/TRiC) activity; purified chaperonin ATPase assay, HTRF ADP detection, 30 min; activity change, % (concentration not given with the values), hits read low; 360,000 compounds, 0.3% hits; AID 651819; in the data active = activity change below about -30%
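We incubate TRiC, 40 or 20 nM final, with library compounds at 76 uM and 10 uM ATP for 30 min at 37 °C. ADP formed is detected with Transcreener HTRF reagents after 30 min at room temperature.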
The depositor's hits bear a star; ? = inconclusive; · = no result given; [ ] = another dose, or the depositor's remark. Unless noted, calls follow the shape of the dose curve; as a rule, active = well fitted curve in the direction sought with a large enough effect; inconclusive = small, poorly fitted or top-dose-only effect, or another doubt; inactive = no such curve, though single readings can be large; an effect the other way counts as inactive or inconclusive. Unless noted, % is scaled to controls: 0 for no effect and ±100 for the full control effect.

SMILES	G9a inh	Sfp PPTase inh	PLK1 PBD inh	MmCpn inh	VDR inhibitor	CCT chaperon mod
CN(C)c1ccc(C(CNC(=O)c2c(F)cccc2Cl)N2CCOCC2)cc1 (stereo not drawn)	-38%[59 µM]	·	·	·	11%	·
Cc1cc(-c2ccco2)n(CC(=O)NCc2ccco2)n1	50µM*	-25%	-19%	1%	-12%	-2
C=CCn1c(SCC(=O)Nc2nnc(C)s2)nnc1-c1cccnc1	-43%	-9%	21µM*	1%	-3%	3
O=C(NNC1=C(C(=O)C(F)(F)F)CCC1)c1cccc(O)c1	1%[59 µM]	25%	-2%	0%	-1%	-4
CCN1CCN(C(=O)C(C)Nc2ccc(OC)cc2OC)CC1 (stereo not drawn)	45µM*	7%	10%	1%	13%	2
COc1ccc(NC(=O)CSC2=Nc3ccccc3N=C(c3ccc(F)cc3)C2)cc1OC	9%[59 µM]	·	·	·	3%	·
Cc1ccc(CN2CCNC(=O)C2CC(=O)O)o1 (stereo not drawn)	50µM*	23%	-10%	-1%	6%	-2
O=c1c2ccccc2c(C=NC2CCN(Cc3ccccc3)CC2)c(O)n1Cc1ccc2c(c1)OCO2	8.9µM*	7%	·	1%	·	·
O=C(Cn1cc(C(F)(F)F)ccc1=O)N/N=C/c1ccccc1O	21%	15%	30µM*	1%	?	-1
N#C/C(=C/c1ccc(O)c(O)c1)C(=O)OC/C=C/c1ccccc1	1.6µM*	20%	·	·	-8%	·
N#C/C(=C\Nc1ccc2cn[nH]c2c1)c1nc(-c2ccccc2)cs1	71µM*	56µM*	-9%	2%	1%	1
COC(=O)[C@@H]1CC[C@H](C)[C@@H](c2ccc(C)cc2)N1C(=O)c1ccc(/C=N\O[C@@H]2O[C@H](COC(C)=O)[C@H](OC(C)=O)[C@H](OC(C)=O)[C@H]2OC(C)=O)cc1	·	-15%	·	·	·	·
CCSc1nc2c(c(-c3ccc(C)o3)c1C#N)CCCC2	?	?	-15%	-6%	-2%	2
COc1cccc(CN2C(=O)c3ccccc3Sc3ccc(C(=O)OCc4ccco4)cc32)c1	2%[59 µM]	·	·	·	5%	·
CC(=O)Nc1nonc1-c1nnc(SCC(=O)Nc2ccccc2)n1-c1ccccc1	13%[59 µM]	·	·	·	7%	·
CCCn1cc(SCC(=O)NCc2ccco2)c2ccccc21	40µM*	-1%	-15%	-2%	5%	-3
Brc1ccc(Cn2c(-c3ccc(Br)o3)nc3ccccc32)o1	40µM*	?	-2%	-10%	-17%	-2
O=C(Nc1cc([N+](=O)[O-])ccc1N1CCCC1)c1ccco1	50µM*	9%	-11%	0%	-5%	1
O=C(Nc1cccc(Cl)c1Cl)c1cc(S(=O)(=O)NCc2ccc3c(c2)OCO3)ccc1F	12%[59 µM]	·	·	·	6%	·
Cc1ccc2nc(-c3ccc(N4C(=NC(=O)CCC(=O)O)SC5CS(=O)(=O)CC54)cc3)sc2c1 (stereo not drawn)	45µM*	-6%	-13%	-3%	-5%	0
O=C1CSC2(N1)C1CC3CC(C1)CC2C3 (stereo not drawn)	15%[59 µM]	-2%	-2%	4%	-8%	0
CC1=NN(c2ccccc2)C(=O)/C1=C/C=C/C=C/N(C)C	18µM*	?	42%	-6%	-5%	-1
CCCC(=O)Nc1nnc(SCc2cc(=O)n3ccccc3n2)s1	-33%[59 µM]	·	·	·	6%	·
O=C(NCC(c1ccco1)N1CCCCC1)c1ccc2c(c1)S(=O)(=O)c1ccccc1C2=O (stereo not drawn)	40µM*	-1%	-9%	1%	-3%	-1
Cc1cc(C(=O)NNc2ccc(C(C)C)cc2)n(C(C)(C)C)n1	7.9µM*	8%	-9%	2%	-7%	2
SMILES	G9a inh	Sfp PPTase inh	PLK1 PBD inh	MmCpn inh	VDR inhibitor	CCT chaperon mod
CCn1c(=O)c2sccc2n2c(CCCC(=O)Nc3ccc(Oc4ccccc4)cc3)nnc12	5%[59 µM]	·	·	·	5%	·
Brc1ccc(-c2nnc3sc(CN4CCc5ccccc5C4)cn23)cc1	·	·	-28%	·	1%	-2
COc1ccc(N/N=C(\C#N)C(=N)N2CCCCC2)cc1	·	-9%	5%	5%	-1%	1
OC(COc1ccc2ccccc2c1Br)Cn1cnc(-c2ccccc2)c1 (stereo not drawn)	?	-17%	2%	-24%	-1%	-1
CCc1nnc2c(NCc3cccc(OC)c3)nc3ccccc3n12	0%[59 µM]	·	·	·	1%	·
COc1cccc(-c2cnc3c(NC=O)cc(-c4ccc(OC)cc4OC)cn23)c1	·	·	-13%	·	·	-35*
O=C(O)c1ccc(Cl)c(NC(=S)NC(=O)c2ccccc2[N+](=O)[O-])c1	32µM*	50µM*	?	-1%	-19%	-1
CCOC(=O)c1c(NC(=O)C2Cc3ccccc3C(=O)O2)sc2c1CCCC2 (stereo not drawn)	·	·	-8%	·	-10%	-2
S=C(CSc1ccccc1)Nc1cccc2ccccc12	·	·	11µM*	·	·	0
COc1ccc(C(=O)NC(=S)Nc2ccc(CN3CCCCC3)cc2)cc1Cl	13µM*	10%	-13%	1%	-3%	-1
S=c1[nH]nc(C2CCCCC2)n1/N=C/c1ccc(Br)cc1	10µM*	?	?	-1%	16%	-2
FC(F)(F)c1cccc(Nc2c3c(nc4ccc(Cl)cc24)CCC3)c1	10%[59 µM]	·	·	·	-10%	·
O=C(COC(=O)c1ccccc1SCC(=O)NC1CCS(=O)(=O)C1)NC1CCS(=O)(=O)C1 (stereo not drawn)	17%	-6%	-7%	2%	9%	1
COC(=O)NC(/C(C(=O)OC)=C(\C)NCc1ccccc1)c1ccc(F)cc1 (stereo not drawn)	·	-13%	·	·	·	·
O=c1c2cn[nH]c2[nH]c(=S)n1-c1cccc2ccccc12	50µM*	-22%	-16%	-14%	-20%	0
CCOc1ccc(C(=O)CN2CCN(S(=O)(=O)c3ccc(Br)cc3)CC2)cc1	32µM*	2%	-2%	-1%	?	-1
Cc1cccc(Nc2nc(N)c([N+](=O)[O-])c(N3CCN(C)CC3)n2)c1	?	-2%	2%	-12%	-10%	0
NS(=O)(=O)c1ccc(NC(=S)NC(=O)c2ccc3c(c2)OCO3)cc1	40µM*	-7%	-16%	-22%	17%	0
COc1ccccc1NC(=O)CSc1nc(N)c(C#N)cc1C#N	50µM*	1%	6%	-13%	-9%	1
O=C1CC(=O)OC(c2ccc([N+](=O)[O-])cc2)O1	·	·	6µM*	·	·	1
Cc1c2cnn(-c3ccccc3)c(=O)c2c(C)n1CC(=O)NCCc1ccc(Cl)cc1	0%[59 µM]	·	·	·	7%	·
COc1ccc2[nH]c(=O)c(CN(Cc3cccs3)C(=S)Nc3cccc(C)c3)cc2c1	-6%[59 µM]	-10%	-4%	0%	-4%	-1
O=C(CSCn1nnc2c(=O)[nH]c(Cc3ccc(F)cc3)nc21)Nc1cccc(C(F)(F)F)c1	-2%[59 µM]	·	·	·	6%	·
Cc1ccccc1-c1n[nH]c(=S)n1/N=C/c1c(C)nn(-c2ccccc2)c1C	1µM*	?	-20%	0%	-8%	-2
